Molecules are shown by their SMILES. Among all 28,000 compounds or so, about 410 (1.5%) were called active. The full list was thinned out, with actives kept by preference. Values without a mark were called inactive. Rule as the data show it: active = activation above about 52%; inconclusive = no clear call, values can overlap the other calls; inactive = below that.

The nature of this test: mutant p53 pathway re-activators, primary screen, cell-based, SW480, luciferase, single point, HTS (AID 624151). Conditions: SW480 PUMA-promoter luciferase, p53 mutant reactivation; at 9.98 µM; stronger effect = higher value.
As to `C[C@@H]1CN([C@@H](C)CO)C(=O)c2cc(C#CC(C)(C)O)cnc2O[C@H]1CN(C)Cc1cccc(F)c1`, the activation was -7.7%. For `CC(C)(C)c1ccc(OCC(=O)Nc2cccc(NC(=O)c3ccccc3)c2)cc1` the value was 39.6%; for `Cn1nc(CC(=O)Nc2ccc3c(c2)oc2ccccc23)c2ccccc2c1=O`, -34.2%; for `Cc1sc2ncnc(SCC(=O)Nc3ccccc3)c2c1-c1ccccc1`, -11.3%. On to `CC(=O)Nc1ccc(NC(=O)COc2ccccc2C(=O)Nc2cccc(Cl)c2Cl)cc1`, for which the activation is -38.7%. As for `Cc1cc(C)n2nc(SCC(=O)Nc3ccccc3[N+](=O)[O-])nc2n1`, the figure is -13.8%. For `Cc1ccnc(NCc2ccc(N(C)C)cc2)c1` the value was 45.6%; for `CC(=O)CCc1c(C)[nH]c2ccc(C)cc2c1=O`, 14.2%; for `Cc1ccc(-c2nnc(SCC(=O)Nc3ccccc3OC(F)F)o2)cc1`, 102% (active). Consider `C[C@@H]1CN([C@H](C)CO)S(=O)(=O)c2ccc(C#C[C@@H](C)O)cc2O[C@H]1CN(C)C(=O)CC1CC1`, for which the activation is 0.298%.

Regarding `COCC#Cc1cnc2c(c1)C(=O)N([C@@H](C)CO)C[C@@H](C)[C@H](CN(C)C(=O)c1cnccn1)O2`, the activation was 2.72%. As for `C[C@H]1CN([C@@H](C)CO)C(=O)c2cc(/C=C/c3ccccc3)cnc2O[C@@H]1CN(C)C(=O)c1ccc(F)cc1`, the figure is 5.51%; as for `COc1cc([C@H](Cc2ccccc2)NC(C)=O)oc(=O)c1`, 12.8%; as for `CCCC#Cc1cnc2c(c1)C(=O)N([C@H](C)CO)C[C@H](C)[C@@H](CN(C)C(=O)c1cccnc1)O2`, 2.84%. As for `COc1ccc(OC(C)C(=O)Nc2ccc(OC)c(OC)c2)cc1` (stereo not given), the figure is 8.88%; as for `COc1ccc(C(=O)CCC(=O)Nc2ccc(Br)cc2)cc1`, -1.31%. As for `COc1cc(NC(=O)COc2ccccc2Br)c(OC)cc1Cl`, the figure is 132% (active); as for `COc1cc(NC(=O)COc2ccc(Cl)cc2C)c(OC)cc1Cl`, 105% (active). As for `Cc1ccccc1-n1c(C)cc(/C=C2\NC(=O)NC2=O)c1C`, the activation is 22.9%. As for `O=C(C[C@H]1C[C@@H]2c3cc(NS(=O)(=O)c4ccc(F)cc4)ccc3O[C@@H]2[C@@H](CO)O1)NCc1cccc(F)c1`, the figure is -7.78%.

(Values after PubChem BioAssay AID624151 (Broad Institute, 2012).)
